Structures are written as SMILES. Where a name gives a salt, the structure may show the parent alone. ± gives the standard deviation of the averaged measurements.

Assay [1] relates to Saccharomyces cerevisiae BY4741 SeMeCo community. The experiment in a line: mean cell size (pixel area) (pixels); higher = larger cells. As to conditions: 10 µM; 24 h; SM minimal medium. The method in brief: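 Plates of 384 wells were acoustically predosed with drug at a final 10 µM in SM medium, and 70 µl of a Saccharomyces cerevisiae BY4741 preculture diluted from OD600 = 1.0 to OD600 = 0.3 was added for 24 h. The yeast formed a four-plasmid fluorescent community in which each plasmid complements one auxotrophy and carries a fluorescent marker. Fixed cells were imaged by automated confocal microscopy and analysed in Harmony for mean cell pixel area per well. Values are means of 3 replicates. Same SeMeCo high-content imaging drug screen: Selleck FDA-approved drugs at 10 µM, 24 h in SM medium, 384-well plates, 3 replicates.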

Assay [2] shares this test system. The experiment in a line: z-score of prototroph abundance vs DMSO median; higher = larger share of this subpopulation than in DMSO controls. The note with it: 10 µM; 24 h; SM minimal medium; subpopulation (auxotrophy): Prototroph. A digest of the protocol: (§1)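 Automated confocal microscopy of paraformaldehyde-fixed cells was used to follow a Saccharomyces cerevisiae BY4741 community carrying four plasmids, each restoring one auxotrophy and encoding a distinct fluorescent protein. The community was pre-grown overnight to OD600 1.0, diluted to 0.3, and added at 70 µl to 384-well plates acoustically predosed with library drugs (10 µM final) for 24 h of growth in minimal SM medium. Single-auxotroph fluorescent strains set thresholds and autofluorescence correction, and each subpopulation's abundance was scored as a z-score against the vehicle-well median.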

For assay [3] the test system is unchanged. The assay is described as follows: z-score of subpopulation abundance vs DMSO median, subpopulation auxotrophic for M; higher = larger share of this subpopulation than in DMSO controls. The note with it: 10 µM; 24 h; SM minimal medium; subpopulation (auxotrophy): M. A digest of the protocol:
as §1

Assay [4] shares this test system. The assay is described as follows: z-score of subpopulation abundance vs DMSO median, subpopulation auxotrophic for L; higher = larger share of this subpopulation than in DMSO controls. The note with it: 10 µM; 24 h; SM minimal medium; subpopulation (auxotrophy): L. A digest of the protocol:
as §1

For assay [5] the test system is unchanged. The experiment in a line: z-score of subpopulation abundance vs DMSO median, subpopulation auxotrophic for H; higher = larger share of this subpopulation than in DMSO controls. As to conditions: 10 µM; 24 h; SM minimal medium; subpopulation (auxotrophy): H. A digest of the protocol:
as §1

Assay [6] shares this test system. The experiment in a line: z-score of subpopulation abundance vs DMSO median, subpopulation auxotrophic for LU; higher = larger share of this subpopulation than in DMSO controls. As to conditions: 10 µM; 24 h; SM minimal medium; subpopulation (auxotrophy): LU. The method in brief:
as §1

Assay [7] has the same test system. The experiment in a line: z-score of subpopulation abundance vs DMSO median, subpopulation auxotrophic for LM; higher = larger share of this subpopulation than in DMSO controls. The note with it: 10 µM; 24 h; SM minimal medium; subpopulation (auxotrophy): LM. A digest of the protocol: as §1
The test system is the same in assay [8]. The experiment in a line: z-score of subpopulation abundance vs DMSO median, subpopulation auxotrophic for HU; higher = larger share of this subpopulation than in DMSO controls. As to conditions: 10 µM; 24 h; SM minimal medium; subpopulation (auxotrophy): HU. A digest of the protocol:
as §1

For assay [9] the test system is unchanged. The assay is described as follows: z-score of subpopulation abundance vs DMSO median, subpopulation auxotrophic for UM; higher = larger share of this subpopulation than in DMSO controls. As to conditions: 10 µM; 24 h; SM minimal medium; subpopulation (auxotrophy): UM. The method in brief: as §1
Assay [10] has the same test system. The assay is described as follows: z-score of subpopulation abundance vs DMSO median, subpopulation auxotrophic for HL; higher = larger share of this subpopulation than in DMSO controls. As to conditions: 10 µM; 24 h; SM minimal medium; subpopulation (auxotrophy): HL. The method in brief: as §1
The test system is the same in assay [11]. The experiment in a line: z-score of subpopulation abundance vs DMSO median, subpopulation auxotrophic for HLU; higher = larger share of this subpopulation than in DMSO controls. As to conditions: 10 µM; 24 h; SM minimal medium; subpopulation (auxotrophy): HLU. The method in brief:
as §1

The test system is the same in assay [12]. The experiment in a line: z-score of subpopulation abundance vs DMSO median, subpopulation auxotrophic for HUM; higher = larger share of this subpopulation than in DMSO controls. The note with it: 10 µM; 24 h; SM minimal medium; subpopulation (auxotrophy): HUM. A digest of the protocol: as §1
Assay [13] shares this test system. The experiment in a line: z-score of subpopulation abundance vs DMSO median, subpopulation auxotrophic for LUM; higher = larger share of this subpopulation than in DMSO controls. The note with it: 10 µM; 24 h; SM minimal medium; subpopulation (auxotrophy): LUM. The method in brief:
as §1

For assay [14] the test system is unchanged. The experiment in a line: z-score of subpopulation abundance vs DMSO median, subpopulation auxotrophic for HLUM; higher = larger share of this subpopulation than in DMSO controls. The note with it: 10 µM; 24 h; SM minimal medium; subpopulation (auxotrophy): HLUM. A digest of the protocol: as §1
Assay [15] shares this test system. The assay is described as follows: z-score of subpopulation abundance vs DMSO median, subpopulation auxotrophic for U; higher = larger share of this subpopulation than in DMSO controls. As to conditions: 10 µM; 24 h; SM minimal medium; subpopulation (auxotrophy): U. A digest of the protocol:
as §1

The test system is the same in assay [16]. The experiment in a line: z-score of subpopulation abundance vs DMSO median, subpopulation auxotrophic for HM; higher = larger share of this subpopulation than in DMSO controls. The note with it: 10 µM; 24 h; SM minimal medium; subpopulation (auxotrophy): HM. The method in brief: as §1
Assay [17] has the same test system. The experiment in a line: z-score of subpopulation abundance vs DMSO median, subpopulation auxotrophic for HLM; higher = larger share of this subpopulation than in DMSO controls. As to conditions: 10 µM; 24 h; SM minimal medium; subpopulation (auxotrophy): HLM. The method in brief: as §1

Molecule `C[n+]1ccccc1C=NO` [Pralidoxime Iodide] yielded a mean cell size in assay [1] of 12.27 ± 0.1. For the same molecule, the “z-score of prototroph abundance” value in assay [2] is -0.53. Moreover, the “z-score of subpopulation abundance” value in assay [3] is 0.07; in [4], -0.18; in [5], -0.39; in assay [6], 0.19; in [7], 0.72; in assay [8] it was -0.21. In addition, the “z-score of subpopulation abundance” value in assay [9] is 0.29; in assay [10] it was 0.06; in assay [11], -0.23; in [12], 0.13; in [13], 0.18; in assay [14] it was 0.03.

On to `NNc1nncc2ccccc12` [Hydralazine HCl], for which the mean cell size in assay [1] was 11.8 ± 0.14. The “z-score of prototroph abundance” value in assay [2] was 0.63. Besides, the “z-score of subpopulation abundance” value is -0.11 in assay [3]; -0.91 in assay [4]; 0.89 in assay [15]; -0.18 in [6]; -0.56 in assay [7]; -0.62 in assay [16]. Further, the “z-score of subpopulation abundance” value in assay [8] is 0.18; in [9], 0.37; in assay [10], -0.59; in assay [11] it was -0.68; in [12], -0.64; in [13], -0.97. Also, the “z-score of subpopulation abundance” value in [14] was -0.64.

In [1], `CCOC(=O)c1c(CSc2ccccc2)n(C)c2cc(Br)c(O)c(CN(C)C)c12` [Arbidol HCl] returned a mean cell size of 12.6 ± 0.16. In assay [2], the “z-score of prototroph abundance” value was -0.66. Also, the “z-score of subpopulation abundance” value was 0.41 in assay [3]; -0.99 in [4]; 1.69 in assay [15]; -0.24 in assay [6]; -0.98 in assay [7]; 0.29 in assay [16]. In addition, the “z-score of subpopulation abundance” value in assay [8] was 0.91; in assay [9], 0.68; in [10] it was -0.66; in assay [11] it was 0.12; in assay [12], 0.09; in assay [13], -0.37. For the same molecule, the “z-score of subpopulation abundance” value in assay [14] amounted to 0.15.

`COC(=O)Nc1nc2cc([S+]([O-])c3ccccc3)ccc2[nH]1` (configuration not stated) [Oxfendazole]: in [2], the “z-score of prototroph abundance” value was found to be 0.13. For the same molecule, the “z-score of subpopulation abundance” value in [3] was 0.39; in [4] it was -1.92; in assay [15], 1.29; in assay [5], 0.08; in assay [6], 0.48; in assay [7] it was -1.48. Also, the “z-score of subpopulation abundance” value in [8] is 0.76; in assay [9], 0.53; in [10], 0; in [11] it was -0.7; in assay [17], -0.75; in [14] it was -1.07.

Molecule `CS(=O)(=O)Nc1ccc([N+](=O)[O-])cc1Oc1ccccc1` [Nimesulide] returned a mean cell size in assay [1] of 12.5 ± 0.22. Further, in assay [2], the “z-score of prototroph abundance” value stood at 0.12. Moreover, the “z-score of subpopulation abundance” value in [3] is -0.1; in assay [4], 0.65; in [15], -0.45; in assay [5], -0.25; in assay [6], 0.49; in assay [7] it was 0.74. The “z-score of subpopulation abundance” value is 0.64 in [16]; -0.2 in [8]; -0.24 in assay [9]; 0.8 in assay [10]; 0.61 in assay [11]; 0.28 in [12]. Besides, the “z-score of subpopulation abundance” value in assay [14] turned out to be 0.87.

`NCC[C@H](O)C(=O)N[C@@H]1C[C@H](N)[C@@H](O[C@H]2O[C@H](CN)[C@@H](O)[C@H](O)[C@H]2O)[C@H](O)[C@H]1O[C@H]1O[C@H](CO)[C@@H](O)[C@H](N)[C@H]1O` [Amikacin hydrate] registered a mean cell size in [1] of 12.16 ± 0.089. In addition, the “z-score of prototroph abundance” value in assay [2] came out at 0.26. Further, the “z-score of subpopulation abundance” value was -0.02 in assay [3]; 1.02 in assay [4]; -0.78 in [15]; -0.04 in assay [5]; -0.95 in assay [6]; 0.15 in [7]. In addition, the “z-score of subpopulation abundance” value in assay [16] is -0.36; in [8], -0.52; in assay [9], -0.12; in assay [10] it was 0.87; in assay [11], -0.03; in [12] it was -0.33. Besides, the figures for the “z-score of subpopulation abundance” value in [13] and in [14] were -0.58 and 0.15, respectively.

`C[C@@H]1CC(=O)NN=C1c1ccc(NN=C(C#N)C#N)cc1` [Levosimendan] had a mean cell size in assay [1] of 12.5 ± 0.19. In assay [2], the “z-score of prototroph abundance” value is -0.07. For the same molecule, the “z-score of subpopulation abundance” value is -0.05 in assay [3]; -0.16 in [4]; 0.92 in [15]; -0.43 in assay [5]; 0.42 in [6]; -0.47 in assay [7]. The “z-score of subpopulation abundance” value in [8] is 0.25; in assay [9], 0.05; in assay [10], -0.63; in [11], -0.67; in [12] it was 0.67; in assay [13], -0.29. In addition, the “z-score of subpopulation abundance” value in assay [14] was -0.43.

In turn, `COC(=O)Nc1nc2cc(C(=O)c3ccccc3)ccc2[nH]1` [Mebendazole] registered a mean cell size in assay [1] of 12.07 ± 0.077. Also, the “z-score of subpopulation abundance” value was -0.56 in assay [3]; 0.37 in assay [4]; 1.91 in assay [15]; 1.06 in assay [5]; 0.33 in [6]; 1.32 in assay [7]. Further, the “z-score of subpopulation abundance” value in assay [8] is 1.39; in assay [9], 1.89; in [10], 0.26; in [11] it was -0.05; in [12], 1.64; in [13], 0.4. In addition, the “z-score of subpopulation abundance” value in assay [14] came out at 1.44.
